The supplement of paper PMC10849652
The full data set covers some 8,800 targets. This sample favours those with a hit. About 0.5% of all pairs of compound and target were hits. Unmarked numbers belong to inactive results.

Columns and labels:
Test in all cases: log2 fold change, soluble protein after heating vs DMSO (PISA); higher = thermal stabilisation; K562 lysate, 10 uM; active = over 0.2 and 3.5 SD of the protein, either way, in both replicates (recomputed)
vemurafenib = compound: CCCS(=O)(=O)Nc1ccc(F)c(C(=O)c2c[nH]c3ncc(-c4ccc(Cl)cc4)cc23)c1F [vemurafenib]
Procedure, shortened: (§1)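 Values give the log-two fold change in thermal stability against solvent controls, from duplicates. Crude K562 extract at 1 mg/mL protein, made by dounce homogenisation in PBS pH 7.4 with 1 mM MgCl2, was treated with 10 μM compound for 30 min. After 3 min heating across 48°C-58°C, aliquots were pooled, adjusted to 0.5% NP-40 at 4°C and centrifuged at 21,000xg for 90 min. The supernatant was measured by TMTpro 16plex LC-MS/MS with channel sums equalised.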

[1] = compound: CCCS(=O)(=O)Nc1ccc(F)c(C(=O)c2c[nH]c3ncc(Cl)cc23)c1F
Procedure, shortened: as §1

barasertib = compound: CCN(CCCOc1ccc2c(Nc3cc(CC(=O)Nc4cccc(F)c4)[nH]n3)ncnc2c1)CCOP(=O)(O)O [barasertib]
Procedure, shortened: as §1

[2] = compound: CC[C@@H]1C(=O)N(C)c2cnc(Nc3ccc(C(=O)NC4CCN(C)CC4)cc3OC)nc2N1C1CCCC1
Procedure, shortened: as §1

volasertib = compound: CC[C@@H]1C(=O)N(C)c2cnc(Nc3ccc(C(=O)N[C@H]4CC[C@H](N5CCN(CC6CC6)CC5)CC4)cc3OC)nc2N1C(C)C [volasertib]
Procedure, shortened: as §1

[3] = compound: CCn1c(C(=O)N(C2CC2)C2CC2)cc2c3c(ncn3C)c(Nc3cc(C)n(C)n3)nc21
Procedure, shortened: as §1

[4] = compound: CCn1cc(-c2ccnc3[nH]c(-c4cccc(CN(C)C)c4)cc23)c(-c2ccc(NC(=O)N(C)C)cc2)n1
Procedure, shortened: as §1

[5] = compound: CN1CCC(CNc2ccc3ncc(-c4cccc(OC(F)(F)F)c4)n3n2)CC1
Procedure, shortened: as §1

saracatinib = compound: CN1CCN(CCOc2cc(OC3CCOCC3)c3c(Nc4c(Cl)ccc5c4OCO5)ncnc3c2)CC1 [saracatinib]
Procedure, shortened: as §1

sotrastaurin = compound: CN1CCN(c2nc(C3=C(c4c[nH]c5ccccc45)C(=O)NC3=O)c3ccccc3n2)CC1 [sotrastaurin]
Procedure, shortened: as §1

alvocidib = compound: CN1CC[C@H](c2c(O)cc(O)c3c(=O)cc(-c4ccccc4Cl)oc23)[C@H](O)C1 [alvocidib]
Procedure, shortened: as §1

Tubastatin A = compound: CN1CCc2c(c3ccccc3n2Cc2ccc(C(=O)NO)cc2)C1 [Tubastatin A]
Procedure, shortened: as §1

[6] = compound: CNC(=O)C1=CC=CC=C1NC2=NC(=NC=C2Cl)NC3=C(C=C(C=C3)N4CCOCC4)OC
Procedure, shortened: as §1

defactinib = compound: CNC(=O)c1ccc(Nc2ncc(C(F)(F)F)c(NCc3nccnc3N(C)S(C)(=O)=O)n2)cc1 [defactinib]
Procedure, shortened: as §1

[7] = compound: CNc1nc(-c2ccc3c(N)n[nH]c3c2)cc(N2C[C@@H](C(=O)NC3CCCCC3)CC[C@H]2C)n1
Procedure, shortened: as §1

encorafenib = compound: COC(=O)N[C@@H](C)CNc1nccc(-c2cn(C(C)C)nc2-c2cc(Cl)cc(NS(C)(=O)=O)c2F)n1 [encorafenib]
Procedure, shortened: as §1

[8] = compound: COC(=O)[C@H](CCSC)NC(=O)C1=C(C=C(C=C1)NC[C@H](CS)N)C2=CC=CC=C2
Procedure, shortened: as §1

alisertib = compound: COc1cc(Nc2ncc3c(n2)-c2ccc(Cl)cc2C(c2c(F)cccc2OC)=NC3)ccc1C(=O)O [alisertib]
Procedure, shortened: as §1

[9] = compound: COc1cc2nc(-c3cc(F)ccc3O)nc(N[C@@H]3CNC[C@H]3C(C)(C)O)c2cc1OC
Procedure, shortened: as §1

gefitinib = compound: COc1cc2ncnc(Nc3ccc(F)c(Cl)c3)c2cc1OCCCN1CCOCC1 [gefitinib]
Procedure, shortened: as §1

UniProt Q9NVX7, sequence (Q9NVX7 whole entry, looked up): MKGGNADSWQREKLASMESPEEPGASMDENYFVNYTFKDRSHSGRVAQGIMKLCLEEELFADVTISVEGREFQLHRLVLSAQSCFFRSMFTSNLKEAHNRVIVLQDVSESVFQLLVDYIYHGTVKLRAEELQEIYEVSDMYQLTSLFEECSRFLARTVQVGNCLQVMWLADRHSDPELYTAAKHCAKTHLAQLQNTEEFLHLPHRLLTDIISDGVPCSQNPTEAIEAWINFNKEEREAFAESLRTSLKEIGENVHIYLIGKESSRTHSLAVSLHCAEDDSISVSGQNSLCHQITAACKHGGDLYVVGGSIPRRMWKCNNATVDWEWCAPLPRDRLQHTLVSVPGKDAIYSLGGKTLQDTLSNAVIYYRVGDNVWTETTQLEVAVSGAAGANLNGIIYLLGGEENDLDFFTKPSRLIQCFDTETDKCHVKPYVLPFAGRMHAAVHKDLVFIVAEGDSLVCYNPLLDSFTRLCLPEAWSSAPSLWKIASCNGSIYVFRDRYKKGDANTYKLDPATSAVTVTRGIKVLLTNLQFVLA
UniProt Q9P2P5, sequence (Q9P2P5 whole entry, looked up): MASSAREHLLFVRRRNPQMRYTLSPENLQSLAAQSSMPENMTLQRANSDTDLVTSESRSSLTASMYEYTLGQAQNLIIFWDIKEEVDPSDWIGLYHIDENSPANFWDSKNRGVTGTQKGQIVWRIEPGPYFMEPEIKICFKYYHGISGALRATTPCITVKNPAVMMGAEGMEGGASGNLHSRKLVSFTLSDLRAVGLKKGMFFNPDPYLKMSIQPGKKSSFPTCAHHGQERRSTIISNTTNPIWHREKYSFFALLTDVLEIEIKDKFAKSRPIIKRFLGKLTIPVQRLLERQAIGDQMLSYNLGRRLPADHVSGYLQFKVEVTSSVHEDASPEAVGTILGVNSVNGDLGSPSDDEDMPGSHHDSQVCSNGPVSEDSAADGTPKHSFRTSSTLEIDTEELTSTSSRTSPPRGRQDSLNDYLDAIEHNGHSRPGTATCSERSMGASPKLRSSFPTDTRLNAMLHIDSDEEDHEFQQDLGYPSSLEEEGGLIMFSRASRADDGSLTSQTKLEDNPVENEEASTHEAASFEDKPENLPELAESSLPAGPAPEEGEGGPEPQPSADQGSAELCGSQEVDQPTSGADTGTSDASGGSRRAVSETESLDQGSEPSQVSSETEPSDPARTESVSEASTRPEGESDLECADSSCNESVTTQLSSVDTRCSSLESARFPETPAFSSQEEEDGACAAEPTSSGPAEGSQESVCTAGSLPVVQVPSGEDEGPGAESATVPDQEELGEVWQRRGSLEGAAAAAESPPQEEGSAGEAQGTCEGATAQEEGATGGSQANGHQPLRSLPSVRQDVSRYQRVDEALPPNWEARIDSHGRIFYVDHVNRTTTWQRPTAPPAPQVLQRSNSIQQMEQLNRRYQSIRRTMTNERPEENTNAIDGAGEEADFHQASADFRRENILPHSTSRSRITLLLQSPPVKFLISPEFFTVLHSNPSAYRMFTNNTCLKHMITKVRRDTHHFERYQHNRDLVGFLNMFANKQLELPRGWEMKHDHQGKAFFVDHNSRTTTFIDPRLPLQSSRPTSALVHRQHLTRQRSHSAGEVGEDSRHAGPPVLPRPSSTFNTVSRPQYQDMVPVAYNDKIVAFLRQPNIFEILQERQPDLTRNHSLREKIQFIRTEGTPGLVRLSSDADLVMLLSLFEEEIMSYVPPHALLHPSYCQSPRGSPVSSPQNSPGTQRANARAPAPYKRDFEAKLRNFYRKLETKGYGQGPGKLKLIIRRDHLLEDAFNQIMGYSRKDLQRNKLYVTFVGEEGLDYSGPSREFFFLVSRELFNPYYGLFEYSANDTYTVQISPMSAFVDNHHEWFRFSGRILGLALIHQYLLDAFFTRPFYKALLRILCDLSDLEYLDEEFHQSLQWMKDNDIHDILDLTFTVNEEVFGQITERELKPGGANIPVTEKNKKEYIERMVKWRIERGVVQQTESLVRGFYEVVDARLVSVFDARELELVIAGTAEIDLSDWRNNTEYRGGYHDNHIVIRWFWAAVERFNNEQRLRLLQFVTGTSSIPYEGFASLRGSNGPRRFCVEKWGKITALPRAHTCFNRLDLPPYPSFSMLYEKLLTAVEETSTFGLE
UniProt Q9H4A5, sequence (Q9H4A5 whole entry, looked up): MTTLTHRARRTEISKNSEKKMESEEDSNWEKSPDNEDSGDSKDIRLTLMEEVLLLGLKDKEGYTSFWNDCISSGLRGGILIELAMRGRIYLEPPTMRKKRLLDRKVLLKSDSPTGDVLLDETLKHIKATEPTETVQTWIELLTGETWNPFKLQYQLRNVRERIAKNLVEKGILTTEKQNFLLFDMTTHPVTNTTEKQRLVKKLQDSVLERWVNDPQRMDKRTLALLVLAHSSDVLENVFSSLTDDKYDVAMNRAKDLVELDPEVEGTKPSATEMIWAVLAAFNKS
UniProt Q14571, sequence (Q14571 whole entry, looked up): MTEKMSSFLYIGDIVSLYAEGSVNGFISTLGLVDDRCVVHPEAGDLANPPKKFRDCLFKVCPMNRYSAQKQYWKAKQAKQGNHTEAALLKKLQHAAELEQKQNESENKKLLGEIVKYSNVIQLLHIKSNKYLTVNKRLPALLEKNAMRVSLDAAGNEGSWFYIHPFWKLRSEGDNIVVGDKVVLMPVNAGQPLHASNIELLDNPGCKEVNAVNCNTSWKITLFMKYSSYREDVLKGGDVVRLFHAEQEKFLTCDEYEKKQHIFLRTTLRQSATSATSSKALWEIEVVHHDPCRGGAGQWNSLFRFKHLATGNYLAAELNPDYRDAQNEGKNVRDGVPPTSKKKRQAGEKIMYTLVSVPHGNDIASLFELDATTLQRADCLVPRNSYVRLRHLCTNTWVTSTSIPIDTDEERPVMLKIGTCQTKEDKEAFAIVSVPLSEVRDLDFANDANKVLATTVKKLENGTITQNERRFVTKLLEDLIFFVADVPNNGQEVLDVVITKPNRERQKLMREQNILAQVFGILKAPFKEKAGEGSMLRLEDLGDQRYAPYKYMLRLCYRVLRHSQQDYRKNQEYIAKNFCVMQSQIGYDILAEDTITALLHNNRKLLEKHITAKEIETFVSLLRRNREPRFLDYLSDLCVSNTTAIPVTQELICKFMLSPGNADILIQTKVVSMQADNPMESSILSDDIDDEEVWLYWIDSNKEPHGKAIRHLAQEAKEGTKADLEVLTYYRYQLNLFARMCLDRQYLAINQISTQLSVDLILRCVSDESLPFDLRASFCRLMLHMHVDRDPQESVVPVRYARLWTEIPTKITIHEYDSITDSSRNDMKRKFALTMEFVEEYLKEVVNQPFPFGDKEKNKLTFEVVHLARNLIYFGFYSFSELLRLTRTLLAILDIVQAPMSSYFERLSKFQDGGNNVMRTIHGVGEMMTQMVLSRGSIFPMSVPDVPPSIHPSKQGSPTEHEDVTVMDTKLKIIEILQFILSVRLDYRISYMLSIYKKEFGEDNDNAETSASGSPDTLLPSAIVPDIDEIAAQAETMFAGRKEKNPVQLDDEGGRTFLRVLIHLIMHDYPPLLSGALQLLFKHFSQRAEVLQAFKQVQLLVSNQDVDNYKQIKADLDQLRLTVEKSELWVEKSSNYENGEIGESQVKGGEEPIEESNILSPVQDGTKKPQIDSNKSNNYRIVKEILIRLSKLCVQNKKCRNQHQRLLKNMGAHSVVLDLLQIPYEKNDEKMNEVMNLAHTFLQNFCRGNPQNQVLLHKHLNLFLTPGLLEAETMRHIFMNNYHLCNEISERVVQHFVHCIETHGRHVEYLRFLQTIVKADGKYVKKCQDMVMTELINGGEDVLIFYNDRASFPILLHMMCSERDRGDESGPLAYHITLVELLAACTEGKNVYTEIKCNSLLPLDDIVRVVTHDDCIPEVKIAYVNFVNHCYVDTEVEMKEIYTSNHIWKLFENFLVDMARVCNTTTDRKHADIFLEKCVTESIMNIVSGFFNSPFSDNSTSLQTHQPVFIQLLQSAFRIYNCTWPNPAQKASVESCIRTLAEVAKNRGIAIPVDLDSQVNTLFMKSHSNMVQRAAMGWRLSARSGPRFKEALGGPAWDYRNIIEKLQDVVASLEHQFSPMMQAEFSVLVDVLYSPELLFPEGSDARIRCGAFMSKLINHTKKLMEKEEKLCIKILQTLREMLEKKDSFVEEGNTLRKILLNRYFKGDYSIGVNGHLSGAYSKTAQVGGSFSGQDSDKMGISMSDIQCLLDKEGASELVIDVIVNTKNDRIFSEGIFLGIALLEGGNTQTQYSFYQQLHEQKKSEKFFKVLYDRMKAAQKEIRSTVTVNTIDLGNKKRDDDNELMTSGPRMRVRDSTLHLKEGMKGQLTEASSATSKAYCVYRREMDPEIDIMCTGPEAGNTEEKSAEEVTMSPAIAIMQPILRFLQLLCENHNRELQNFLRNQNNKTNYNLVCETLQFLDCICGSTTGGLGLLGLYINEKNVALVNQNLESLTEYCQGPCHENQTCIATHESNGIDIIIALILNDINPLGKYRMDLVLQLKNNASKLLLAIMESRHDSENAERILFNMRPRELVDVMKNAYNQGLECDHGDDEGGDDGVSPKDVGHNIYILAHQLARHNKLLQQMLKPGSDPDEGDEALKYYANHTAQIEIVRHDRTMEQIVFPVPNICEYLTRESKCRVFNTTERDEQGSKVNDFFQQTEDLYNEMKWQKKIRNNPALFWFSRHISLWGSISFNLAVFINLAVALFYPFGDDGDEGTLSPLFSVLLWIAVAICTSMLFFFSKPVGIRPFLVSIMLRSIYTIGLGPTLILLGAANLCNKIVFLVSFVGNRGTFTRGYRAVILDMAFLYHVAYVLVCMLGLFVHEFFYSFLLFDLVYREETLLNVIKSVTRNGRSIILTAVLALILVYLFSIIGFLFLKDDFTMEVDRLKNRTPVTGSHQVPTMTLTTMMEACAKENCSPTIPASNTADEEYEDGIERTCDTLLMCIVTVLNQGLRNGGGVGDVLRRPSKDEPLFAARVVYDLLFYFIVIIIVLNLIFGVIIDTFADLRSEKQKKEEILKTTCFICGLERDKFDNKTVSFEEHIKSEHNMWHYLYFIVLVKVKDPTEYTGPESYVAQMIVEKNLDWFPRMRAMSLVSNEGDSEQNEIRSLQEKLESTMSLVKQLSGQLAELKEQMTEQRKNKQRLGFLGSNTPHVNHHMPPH

Target	log2 fold change (vemurafenib)	log2 fold change [1]	log2 fold change (barasertib)	log2 fold change [2]	log2 fold change (volasertib)	log2 fold change [3]	log2 fold change [4]	log2 fold change [5]	log2 fold change (saracatinib)	log2 fold change (sotrastaurin)	log2 fold change (alvocidib)	log2 fold change (Tubastatin A)	log2 fold change [6]	log2 fold change (defactinib)	log2 fold change [7]	log2 fold change (encorafenib)	log2 fold change [8]	log2 fold change (alisertib)	log2 fold change [9]	log2 fold change (gefitinib)
GTF2H1 (UniProt P32780)	0.013	0.014	0.014	-0.021	-0.028	-0.028	-0.042	-0.075	0.018	-0.012	-0.053	-0.023	0.05	0.041	0.031	-0.004	-0.059	0.065	-0.021	-0.015
HMGCL (UniProt P35914)	-0.017	0.01	0.027	0.037	0.014	0.037	0.05	-0.02	-0.013	-0.01	0.013	-0.012	-0.015	0.059	0.055	0.032	-0.102	-0.031	-0.016	-0.021
GOLPH3L (UniProt Q9H4A5)	0.068	0.025	0.033	-0.055	-0.023	0.048	-0.034	-0.08	0.046	-0.092	0.018	-0.083	-0.005	-0.077	0.008	0.063	-0.395 (active)	0.026	-0.059	0.018
KARS1 (UniProt Q15046)	0.003	-0.002	0.002	-0.072	-0.026	0.024	0.046	-0.052	0.004	0.004	0.027	-0.01	-0.037	0	-0.035	-0.028	0.379 (active)	0.012	-0.011	-0.022
KBTBD4 isoform 2 (UniProt Q9NVX7)	0	0.021	0.013	0.063	-0.022	0.031	-0.04	-0.032	0.086	0.032	-0.064	-0.048	-0.016	0.024	0.193	0.048	-0.08	-0.098	-0.046	0.121
HMGN4 (UniProt O00479)	-0.015	0.016	-0.003	0.453	0.003	0.022	1.29 (active)	-0.595	-0.173	-0.099	0.581	-0.001	0.01	0.122	0.235	-0.072	-0.046	-0.074	-0.036	0.111
HAUS3 (UniProt Q68CZ6)	0.012	0.024	0.006	-0.029	-0.048	0.002	-0.035	-0.065	-0.016	0.01	-0.022	-0.159	0.043	-0.023	-0.021	0.026	0.065	0.014	0.003	-0.011
GNB4 (UniProt Q9HAV0)	–	0.089	-0.046	-0.018	-0.036	0.016	0.001	0.166	-0.165	-0.04	-0.114	-0.002	-0.091	–	0.01	-0.01	0.141	-0.168	0.095	-0.364 (active)
KATNBL1 (UniProt Q9H079)	-0.011	-0.03	–	0.284	0.039	–	-0.105	0.055	-0.068	-0.004	-0.106	–	-0.033	-0.014	0.037	-0.137	-0.188	-0.161	0.025	-0.254
HSPA8 (UniProt E9PN89)	–	-0.06	-0.041	0.057	-0.005	-0.114	-0.366	0.32	-0.01	0.308	-0.248	0.066	-0.074	–	-0.075	0.088	0.035	0.11	0.013	0.076
HMGA1 isoform 2 (UniProt P17096)	–	0.019	–	–	0.034	0.027	0.875 (active)	-0.339	0.053	-0.106	0.289	0.102	0.085	–	0.034	–	–	-0.255	-0.038	-0.442
IPP (UniProt Q9Y573)	-0.102	0.056	–	0.169	-0.162	0.006	0.057	-0.014	-0.035	–	0.001	-0.075	-0.07	0.016	0.029	-0.138	-0.171	–	0.06	–
ITPR2 (UniProt Q14571)	–	-0.044	–	–	0.336	-0.222	–	–	0.088	–	–	-0.03	0.074	–	0.239	–	–	0.001	0.234	-0.019
HDAC3 (UniProt E7ESJ6)	–	0.031	–	–	-0.16	–	–	–	–	–	–	–	–	–	–	–	–	–	-0.005	–
HNRNPD (UniProt D6RF44)	–	–	–	–	–	–	–	–	–	0.079	–	–	–	–	–	–	–	-0.006	–	-0.014
IMPDH2 (UniProt H0Y4R1)	-0.047	0.114	0.134	0.195	0.001	-0.1	0.059	0.129	0.043	0.116	-0.12	-0.554 (active)	–	0.101	0.014	-0.014	-0.505 (active)	-0.038	-0.035	0.052
HECW2 (UniProt Q9P2P5)	0.026	–	–	-0.213	–	-0.04	–	–	0.055	0.065	–	-0.002	0.102	-0.087	-0.099	0	0.153	0.114	–	0.117
GYPA, A0A2R8Y7F9	–	–	0.066	–	–	–	-0.812	0.25	–	–	-0.218	–	–	–	–	–	–	–	–	–
HTT (UniProt P42858)	-0.083	–	0.044	-0.063	–	0.052	-0.039	0.152	-0.033	0.01	0	-0.195	0.022	0.048	-0.043	0.008	-0.003	-0.005	–	-0.032
JAK3 (UniProt P52333)	-0.127	0.014	0.064	–	-0.062	–	0.524	-0.488	–	0.014	0.254	–	–	0.06	–	–	–	–	-0.041	–
GTPBP6 (UniProt O43824)	-0.089	–	–	0.32	–	–	-0.062	-0.096	-0.166	–	0.046	–	–	0.163	0.673	-0.076	0.235	–	–	–
